# Only some compounds are listed: those with a hit (about 1.1% of all), similar ones and a draw of the others.
# gsp antagonist – qHTS for Antagonists of gsp, the Etiologic Mutation Responsible for Fibrous Dysplasia/McCune-Albright Syndrome: qHTS. gsp-mutant cells, cAMP HTRF, 30 min. Potency, µM (doses to about 76.9 µM), inactives show at the highest dose activity change, negative = inhibition, hits mostly inhibitors. 0.4% of 340,000 active; calls by dose curve; cell line not stated here;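 note: intracellular cAMP measured with PDE inhibitor Ro 20-1724 present during compound exposure; potency is the fitted concentration of half-maximal effect; % is set by controls: 0 for no effect and ±100 for the full control effect; nearly all actives have a fitted effect of over 65% in size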
#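 Cells, 2000/well, grown 16–24 h in DMEM 10% FBS with 0.5 mg/ml G418, then compounds plus […] (300 uM addition stock), 30 min at 37C. cAMP read by HTRF (cAMP-d2 and anti-cAMP antibody-K in lysis buffer) after 30 min RT.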
# TRPV1 ag – HTS Assay for Compounds that Act as Agonists of the Vanilloid Receptor 1; TRPV1-expressing cells, Fluo-8 calcium influx, agonist mode; activation, % at 8.33 µM; 0.19% of 320,000 active; AID 540275, 2011; in the data active = activation above about 80%; inconclusive = between about 30% and that limit; note: 0% is about no effect
#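 TRPV1-expressing cells were cultured overnight at 35.5C and loaded with Fluo-8 calcium dye for 40 to 90 min at room temperature. After a 10 s baseline, compound was added and calcium influx was read kinetically for 3 min (ex 480/em 520 nm).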
# RXFP1 antagonist – qHTS Assay for Antagonists of the Relaxin Receptor RXFP1 | Relaxin receptor 1 (Homo sapiens), Q9HBX9 | HEK293-RXFP1, relaxin-stimulated cAMP HTRF, 30 min; hits give low values | activity change, negative = inhibition, % at 57.5 µM | 0.59% of 350,000 active;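 active = activity change of -60% or lower, but not beyond a set lower limit; inconclusive = change between -60% and -40%, or beyond the set limit; inactive = change above -40%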; note: % is set by controls: 0 for no effect and ±100 for the full control effect
# Target sequence (Q9HBX9 whole entry, looked up): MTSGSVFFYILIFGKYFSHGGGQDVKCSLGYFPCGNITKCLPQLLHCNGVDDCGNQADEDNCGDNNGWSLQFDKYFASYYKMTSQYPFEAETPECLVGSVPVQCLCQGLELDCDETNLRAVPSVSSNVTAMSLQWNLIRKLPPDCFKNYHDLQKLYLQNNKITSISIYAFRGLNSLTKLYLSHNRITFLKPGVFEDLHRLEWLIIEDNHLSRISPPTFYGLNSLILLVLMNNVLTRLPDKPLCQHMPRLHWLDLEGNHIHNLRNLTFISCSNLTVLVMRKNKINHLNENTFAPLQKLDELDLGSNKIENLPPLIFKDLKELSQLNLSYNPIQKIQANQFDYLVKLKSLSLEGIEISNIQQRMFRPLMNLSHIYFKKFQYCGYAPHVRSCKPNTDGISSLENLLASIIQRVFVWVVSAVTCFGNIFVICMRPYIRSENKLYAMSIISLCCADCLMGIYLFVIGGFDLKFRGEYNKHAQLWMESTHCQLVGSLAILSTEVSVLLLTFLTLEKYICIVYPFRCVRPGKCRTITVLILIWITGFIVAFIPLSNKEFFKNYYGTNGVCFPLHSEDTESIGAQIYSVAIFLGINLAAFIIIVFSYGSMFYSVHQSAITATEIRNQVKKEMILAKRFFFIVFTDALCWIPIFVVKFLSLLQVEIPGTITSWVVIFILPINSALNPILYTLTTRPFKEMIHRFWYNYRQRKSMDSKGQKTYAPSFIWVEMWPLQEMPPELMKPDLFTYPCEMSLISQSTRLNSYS
# gsp agonist – qHTS for Agonist of gsp, the Etiologic Mutation Responsible for Fibrous Dysplasia/McCune-Albright Syndrome: qHTS; gsp mutant cells, cAMP HTRF, 30 min; Potency, µM (highest dose often 76.9 µM), for inactives: at the highest dose activation (cAMP increase), hits mostly activators; 0.13% of 340,000 active; active = well fitted activation curve with a large enough effect; inconclusive = small, poorly fitted or top-dose-only effect, or another doubt; inactive = no such curve, though single readings can be large or run the other way; cell line not stated here;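 note: phosphodiesterase inhibitor Ro 20-1724 added with compounds to block cAMP breakdown; potency is the fitted concentration of half-maximal effect; nearly all actives have a fitted effect of over 60% in size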
#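 Cells in DMEM/10% FBS with G418 were pretreated with compounds in DMSO plus […] (300 uM stock) for 30 min at 37C. cAMP was measured by HTRF (cAMP-d2 plus anti-cAMP antibody-K) after 30 min at room temperature.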
# RXFP1 agonist – qHTS Assay for Agonists of the Relaxin Receptor RXFP1 | 0.3% of 370,000 active | HEK293T-RXFP1 cAMP TR-FRET, 30 min; response scale: percent of porcine relaxin response, buffer zero | Potency, µM (series often up to 57.5 µM), without a hit: top-dose activation, usual class: activators | AID 2676, 2010 | Relaxin receptor 1 (Homo sapiens), Q9HBX9; active = well fitted activation curve with a large enough effect; inconclusive = small, poorly fitted or top-dose-only effect; note: potency is the fitted concentration of half-maximal effect; % is set by controls: 0 for no effect and ±100 for the full control effect; nearly all actives have a fitted effect of over 60% in size
#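 Agonist response is measured as cAMP accumulation in an RXFP1-transfected HEK293T line under PDE4 inhibition. Values are scaled between buffer-only and 29 nM porcine relaxin, and EC50s come from standard Hill equation fits.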
# TRPV1 PAM – HTS Assay for Compounds that Act as Potentiators of the Vanilloid Receptor 1; Transient receptor potential cation channel subfamily V member 1 (Homo sapiens), Q8NER1; TRPV1-expressing cells, Fluo-8 calcium influx, capsaicin EC20 potentiation; potentiation, % at 8.33 µM; 0.02% of 320,000 active; AID 540277, 2011; in the data active = potentiation above about 80%; inconclusive = between about 30% and that limit; note: 0% is about no effect
#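 Fluo-8 calcium influx in TRPV1-expressing cells, kinetic read (ex 480/em 520 nm). Compound added and read 3 min for agonist activity, followed by capsaicin at EC20 final and 2 min further read for enhancement.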
# Active calls of the source: *; i = inactive; ? = inconclusive; . = no result shown; [ ] = another dose, or the depositor's remark.
SMILES,gsp antagonist,TRPV1 ag,RXFP1 antagonist,gsp agonist,RXFP1 agonist,TRPV1 PAM
Cn1nnnc1SCCCNCc1ccccc1OCc1ccc(Cl)cc1,.,.,-1,.,2%,.
COc1ccc(-c2sc3ccccc3c2/C=C/c2ccncc2)cc1,11µM*,.,.,.,.,.
COc1cccc(CNC(=O)C2CCN(S(=O)(=O)N3CCC(C)CC3)CC2)c1,1%,-5,0,-21%,0%,9
O=[N+]([O-])c1ccc(Nc2ccccc2)c2nonc12,-21%,3,2,17%,1%,3
COC(=O)c1sc(-c2ccccc2)cc1NC(C)=O,-7%,13,9,22%[15.4 µM],9%,0
COc1ccc(-c2csc(NC(=O)CSCc3c(C)noc3C)n2)cc1OC,?,5,-31,-7%,-2%,0
CSCc1ccc(C(=O)N2CCCC(Nc3ccc(F)cc3)C2)o1 (stereo not given),-2%,84*,8,-21%,3%,1
O=C(NCc1csc(-c2cccs2)n1)c1cccc(Cl)c1,-13%,19,10,-4%[15.4 µM],0%,-23
NC(=O)/C=C/C(=O)Nc1ccc(Cl)cc1,-3%,2,7,3%[15.4 µM],-1%,3
C=CCC1(CC=C)CCCN1C(=O)c1cc(COc2ccc(C)nc2)on1,?,?,-10,-50%,2%,0
CCOC(=O)N1CCN(C(=O)CSc2ccc3nnc(-c4cccnc4)n3n2)CC1,-7%,-2,-1,?,14µM*,-1
COC(=O)c1ccc(NC(C)=O)cc1OC,.,.,-11,.,.,.
COc1cccc(/C=C/C(=O)Nc2ccc3[nH]c(=O)[nH]c3c2)c1,11%,93*,2,-1%,0%,4
COC(=O)c1sc(NC(=O)c2c(F)cccc2F)c(C#N)c1C,-27%,2,1,-28%,1%,2
NCCNC(=O)Cc1ccc(NC(=O)Cc2ccc(Nc3ncnc4c3ncn4[C@@H]3O[C@H](CO)[C@@H](O)[C@H]3O)cc2)cc1,16%,0,.,.,1.4µM*,11
CC1=CC(C)(C)N2C(=O)C3(C(C#N)=C(N)Oc4cc(O)ccc43)c3c(C)c(C)cc1c32 (stereo not given),-13%,-2,-73*,-4%,0%,-11
CC(C)=CCOc1ccc(/C=C/C(=O)c2ccc(OCC=C(C)C)cc2OCC(=O)O)cc1,.,.,-102*,.,.,.
Cc1nc(Nc2ccc3c(c2)OCCO3)c2oc3ccccc3c2n1,4%,82*,13,3%,1%,-3
CCCC[C@]12Cc3cc(C#N)ccc3C(O1)c1c(cc(C)n(Cc3ccccc3)c1=O)O2,.,i,.,.,3.2µM*,i
O=C(Nc1ccccc1)Nc1cccc(Cl)c1,32µM*,?,-15,-4%,-2%,-13
CC(C)CC1Nc2ncnc(N3CCCCC3)c2N(Cc2ccc(Br)cc2)C1=O (stereo not given),-3%,82*,.,13%,1%,1
CCCCCC1CCC(C(=O)N2CCOCC2)CC1 (stereo not given),-8%,94*,-9,8%[15.4 µM],-1%,0
COc1cccc(-c2nnc(SCCC(=O)O)n2C)c1,9%,-3,-10,1%,0%,4
COC(=O)CCc1c(C)c(C(=O)c2ccc(F)cc2)c2ccccn12,-22%,5,-2,8%[15.4 µM],25%,-1
Cc1ccc(NC(=O)c2cc(S(=O)(=O)N3CCC(C)CC3)cn2C)cc1Cl,.,.,.,.,7%,.
SMILES,gsp antagonist,TRPV1 ag,RXFP1 antagonist,gsp agonist,RXFP1 agonist,TRPV1 PAM
CCC(=O)C(Cc1ccccc1)(Cc1ccccc1)CC(C)N(C)C (stereo not given),.,.,-11,.,.,.
CC(C)(C)c1ccc(C(=O)Nc2ccc(NC(=O)c3ccc(Cl)c(Cl)c3)cc2)cc1,.,.,-1,.,5%,.
CC1(c2nnc(Cc3ccccc3)o2)CC(c2cccnc2)=NO1 (stereo not given),11%,.,.,-39%,.,.
Cc1c(N/N=C(\C#N)C(=O)c2ccc(Cl)cc2)c(=O)n(-c2ccccc2)n1C,-19%,10,2,20%,1%,-6
CC(C)[C@H](NC(=O)[C@@H]1Cc2ccccc2CN1C(=O)OC(C)(C)C)C(=O)NC1CCCC1,?,2,-103*,8%,2%,-6
Cc1nn(CCc2nn[nH]n2)c2nc(-c3ccc(Br)cc3)cc(C(F)(F)F)c12,-2%,-3,3,65%[15.4 µM],14µM*,9
COc1ccccc1/C=C/C=N/n1c(-c2ccc(Cl)cc2)n[nH]c1=S,-7%,.,-63*,-7%[15.4 µM],-1%,.
COc1ccc(CC(=O)N/N=C/c2cccnc2)cc1OC,11%,2,7,-33%,32µM*,-5
CC(C)(C)c1ccc(C(=O)Nc2ccc(C=C(C#N)C#N)cc2)cc1,-15%,89*,-22,10%,0%,-16
O=C(O)c1ccc2c(c1)C(=O)N([C@H](Cc1ccc(Cl)cc1)C(=O)O)C2=O,.,.,.,.,1%,.
N/C(=N/OC(=O)c1ccccc1F)c1nonc1N,-3%,7,-3,?,-1%,-6
O=C(CNC(=O)N1CC(=O)Nc2ccccc21)NCc1ccccc1,11%,-2,4,?,1%,12
CCc1ccc(-c2ccc3nnc(SCC(=O)NCC4CCCO4)n3n2)cc1 (stereo not given),15%,-2,10,12%[15.4 µM],26%,6
c1ccc(-c2csc(N3CCN(c4ccccn4)CC3)n2)cc1,?,101*,-13,-7%,1%,-5
COC(=O)C1=C(C)NC(C)=C(C(=O)OCCN(C)Cc2ccccc2)C1c1cccc([N+](=O)[O-])c1 (stereo not given),25%,-2,-76*,.,-1%,-8
C/C(=N\Nc1cc(C)nc(-c2ccccc2O)n1)c1ccccc1O,45µM*,.,13,23%,-1%,.
COc1ccc(C(=O)Oc2cc(-c3ccc(OC)c(OC)c3)cc(=O)c3c(C)oc(C)c23)cc1,.,.,-28,.,2%,.

# Screening results deposited in PubChem BioAssay by National Center for Advancing Translational Sciences (NCATS).
